The text below walks through data of PubChem BioAssay.

Each structure is given as a SMILES string.

The test system of the test is wheat germ agglutinin (Triticum aestivum), Alexa647-labelled. In words: wheat germ agglutinin binders on compound microarrays, profiling panel, artefact control for SMM control-protein annotation, biochemical, small-molecule microarray, 635/667 nm fluorescence (AID 1140).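 Note: score merges 667 nm feature emission with signal to noise over triplicate slides.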 The following applies: WGA-A647 binding, 635 nm fluorescence, higher = more signal.
`CC(CCN1CCCc2nc(C)c(C)cc21)=NOC(C)CN1CCCCc2nc(C)c(C)cc21` (stereo unspecified) registered a composite z-score of 0.829.
Next, `CCN1C(=O)[C@@H]2[C@H]3C(=CC[C@@H]2C1=O)C1(OCCCO1)[C@H]1O[C@H]1[C@H]3O`: 0.692.
In turn, `Cc1ccc(S(=O)(=O)N[C@@H]2COC(=O)[C@@H](C)COC(=O)CC=C[C@H]2C)cc1` displayed a composite z-score of -0.0537.
`COC(=O)C1=C(C)N(Cc2ccccc2)[C@]23O[C@](C(=O)OC)(C(=O)N2[C@@H]1c1ccccc1)C(C(=O)OC)=C3C(=O)OC` had a composite z-score of -0.0964.
The value for `CC(C)CON=C1C[C@@H](O)[C@@H](O)[C@@H]2[C@@H]3C(=O)N(c4ccc(F)cc4F)C(=O)[C@@H]3CC[C@H]12` was 0.221.
The value for `CCOC(=O)CCN1C(=O)[C@H]2[C@H]3[C@H](O)[C@H](O)CC(=NOCC(C)C)[C@H]3CC[C@H]2C1=O` was 0.293; that for `CC(C)=CCCC(C)=CCON=C1C[C@@H](O)[C@@H](O)[C@@H]2[C@@H]3C(=O)N(C(C)(C)C)C(=O)[C@@H]3CC[C@H]12` was -0.849; that for `C[C@H]1CC[C@H]2C(=O)O[C@H](COc3ccc(C(C)(C)C)cc3)CN2[C@@H]1c1ccc(Br)cc1` was 0.034.
As to `COC(=O)CC=C[C@@H](C)[C@@H](C=NO[C@@H]1O[C@H](COC(C)=O)[C@@H](OC(C)=O)[C@H](OC(C)=O)[C@H]1OC(C)=O)NS(=O)(=O)c1ccc(C)cc1`, the composite z-score is -0.986.
`CCOC(=O)[C@H](CC(C)C)NC(=O)CCC1CC(OC(=O)NCc2cccc3ccccc23)CC2(CCCC(COC(=O)NCc3ccncc3)O2)O1` (stereo partly specified) returned a composite z-score of 0.725.
Compound `CC(CCN1CCCc2nc(C)c(C)cc21)=NO[C@@H](C)c1cc(-c2c(C)cc(C)cc2C)no1` registered a composite z-score of 0.605.
`O=C1[C@H]2[C@H]3[C@H](O)[C@H](O)CC(=NO[C@@H]4O[C@H](CO)[C@@H](O)[C@H](O)[C@H]4O)[C@H]3CC[C@H]2C(=O)N1c1cccc(Oc2ccccc2)c1` yielded a composite z-score of 0.13.
In turn, `CCOC(=O)NN=C1C[C@@H](O)[C@@H](O)[C@@H]2[C@@H]3C(=O)N(c4ccc(F)cc4F)C(=O)[C@@H]3CC[C@@H]12` registered a composite z-score of 0.455.
Compound `C[C@H]1CC[C@H]2C(=O)OC(CO)CN2[C@@H]1c1ccc(Br)cc1` (stereo partly specified) displayed a composite z-score of 0.162.
Next, `Cn1c(=O)n2n(c1=O)[C@H]1[C@H](O)[C@@H]3O[C@@H]3C(=NOCc3ccccc3)[C@H]1CC2`: 0.349; `O=c1n(-c2ccccc2)c(=O)n2n1CC[C@@H]1C(=NOCc3ccccc3)[C@H]3O[C@H]3[C@@H](O)[C@@H]12`: 0.0398; `C[C@@H]1CC[C@H]2C(=O)O[C@@H](Cc3ccccc3)CN2[C@H]1c1ccc(Br)cc1`: 0.526.
In the case of `CO[C@H]1COC(=O)[C@@H](C)COC(=O)[C@H](C)NC(=O)CC=C[C@H]1C`, the composite z-score was -0.379.
In the case of `CO[C@H]1COC(=O)CC=C[C@H](C)[C@@H](OC)COC(=O)[C@@H](C)COC(=O)CC=C[C@@H]1C`, the composite z-score was -1.05.
The compound `COC(=O)CC=C[C@@H](C)[C@@H](C=NOCC[C@@H]1C=C[C@H](OC(C)=O)[C@@H](COC(C)=O)O1)NS(=O)(=O)c1ccc(C)cc1` returned a composite z-score of -0.477.
Regarding `CCOC(=O)CCN1C(=O)[C@H]2[C@H]3[C@H](O)[C@H](O)CC(=NNC(=O)OCc4ccccc4)[C@@H]3CC[C@H]2C1=O`, the composite z-score was 0.304.
On to `CC(C)=CCCC(C)=CCON=C1C[C@@H](O)[C@@H](O)[C@@H]2[C@@H]3C(=O)N(Cc4ccccc4)C(=O)[C@@H]3CC[C@@H]12`, for which the composite z-score is -0.0507.
Turning to `C[C@@H](ON=C1[C@H]2CCn3c(=O)n(-c4ccccc4)c(=O)n3[C@H]2[C@H](O)[C@@H]2O[C@H]12)c1cn([C@@H]2COC[C@H]2O)nn1`, the composite z-score came out at 0.0978.
In turn, `COc1cc(O)c(C(=O)C=Cc2ccc3c(c2)OCO3)c(OC)c1` gave a composite z-score of 0.393.
For `COC(=O)CC=C[C@@H](C)[C@@H](C=NO[C@H](C)c1cn([C@H](CO)Cc2ccccc2)nn1)NS(=O)(=O)c1ccc(C)cc1`, the composite z-score is 0.645.
Compound `COc1ccc(O[C@H]2C=C[C@@H](c3ccccc3)O[C@@H]2COC(=O)CCC(C)=NO[C@@H]2O[C@H](COC(C)=O)[C@@H](OC(C)=O)[C@H](OC(C)=O)[C@H]2OC(C)=O)cc1` returned a composite z-score of 0.262.
Turning to `CCOC(=O)NN=C1C[C@@H](O)[C@@H](O)[C@@H]2[C@@H]3C(=O)N(Cc4ccc5c(c4)OCO5)C(=O)[C@@H]3CC[C@H]12`, the composite z-score is 0.559.
On to `CCOC(=O)[C@H](CC(C)C)NC(=O)CCC1CC(OC(=O)NCc2cccc3ccccc23)CC2(CCCC(COC(=O)NCCC(C)C)O2)O1` (stereo partly specified), for which the composite z-score was found to be 0.0877.
Next, `CC(C)=CCCC(C)=CCON=C1C[C@@H](O)[C@@H](O)[C@@H]2[C@@H]3C(=O)N(C[C@@H]4CCCO4)C(=O)[C@@H]3CC[C@H]12`: 0.572; `CC=CC1=C(CO)C(=O)[C@@H]2O[C@@H]2C1=O`: -0.173.
Compound `CO[C@H]1COC(=O)CCC[C@@H](C)[C@H](OC)COC(=O)[C@@H](C)NC(=O)CC=C[C@@H]1C` gave a composite z-score of -0.878.
Next, `COc1ccc(O[C@H]2C=C[C@@H](c3ccccc3)O[C@@H]2COC(=O)CCC(C)=NOC[C@@H](O)[C@H]2O[C@@H]3OC(C)(C)O[C@@H]3[C@H]2O)cc1`: -0.13.
With `O=C(NN=C1C[C@@H](O)[C@@H](O)[C@@H]2[C@@H]3C(=O)N(Cc4ccccc4)C(=O)[C@@H]3CC[C@@H]12)OCc1ccccc1`, the composite z-score was -0.148.
`CCOC(=O)[C@H](CC(C)C)NC(=O)CCC1CC(OC(=O)NCc2cccc3ccccc23)CC2(CCCC(COC(=O)NCCc3ccc(Cl)cc3)O2)O1` (stereo partly specified) came in with a composite z-score of 0.844.
Next, `CO[C@@H]1C=CCC(=O)N2CCC[C@H]2C(=O)OC[C@@H](C)C(=O)OC[C@H]1C`: -0.7; `CC(C)CON=C1C[C@@H](O)[C@@H](O)[C@@H]2[C@@H]3C(=O)N(C4CCCCC4)C(=O)[C@@H]3CC[C@H]12`: 0.812.
